# Screening results from PubChem.
# Cycloheximide cs: Cycloheximide Counterscreen for Small Molecule Inhibitors of Shiga Toxin; cell reporter, cycloheximide protein synthesis inhibition counterscreen; max response, %; actives 12% (n = 300,000); in the data active = max response mostly above about 13%, no sharp cut-off; inactive = mostly below about 14%; note: read at 38.3 µM for the half of the compounds with a filed dose; 0% is about no effect
# SARS PLP yeast: qHTS of Yeast-based Assay for SARS-CoV PLP; actives 0.19% (n = 330,000); Potency, µM (titrated, usually from 32.9 µM), inactives show top-dose activity, positive = growth rescue, actives largely listed as activators; S. cerevisiae expressing SARS-CoV PLpro, growth rescue; note: potency is the fitted concentration of half-maximal effect; 0% is about no effect; nearly all actives have a fitted effect of over 55% in size
# Pf growth 96h: Primary qHTS for delayed death inhibitors of the malarial parasite plastid, 96 hour incubation. P. falciparum luciferase reporter growth, 96 h. actives 6.9% (n = 320,000). AID 504834, 2011. Potency, µM (doses to about 28.7 µM), without a hit: at the top dose activity change, negative = inhibition, actives largely listed as inhibitors; active = well fitted inhibition curve with a large enough effect; inconclusive = small, poorly fitted or top-dose-only effect, or another doubt; inactive = no such curve, though single readings can be large or run the other way; note: potency is the fitted concentration of half-maximal effect; % is set by controls: 0 for no effect and ±100 for the full control effect
#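 Luminescence readout: decreased luciferase signal marks inhibited growth of reporter-expressing P. falciparum in infected red cells (2% hematocrit, 0.05% parasitemia final), exposed to compound two generations (96 h, 37 C, 5% CO2).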
# Pf growth 48h: Primary qHTS for delayed death inhibitors of the malarial parasite plastid, 48 hour incubation; P. falciparum luciferase growth in erythrocytes, 48 h; Potency, µM (highest dose often 28.7 µM), for inactives: at the top dose activity change, negative = inhibition, usual class: inhibitors; actives 5.9% (n = 310,000); active = well fitted inhibition curve with a large enough effect; inconclusive = small, poorly fitted or top-dose-only effect, or another doubt; inactive = no such curve, though single readings can be large or run the other way; note: potency is the fitted concentration of half-maximal effect; % is set by controls: 0 for no effect and ±100 for the full control effect
#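 Here the parasites carry a stable luciferase gene and grow inside erythrocytes in Albumax-based RPMI medium with compound for one erythrocytic cycle. Activity is scored as loss of luminescent signal.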
# NS1 inh: qHTS Assay for Inhibitors of Influenza NS1 Protein Function. Potency, µM (titrated, usually from 46.1 µM), inactives show at the top dose activity, positive = more growth. actives 0.4% (n = 270,000). AID 2326, 2010; note: potency is the fitted concentration of half-maximal effect; actives are rising curves; nearly all actives have a fitted effect of over 50% in size
#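 Growth recovery, yeast-based: influenza A NS1 expressed in S. cerevisiae causes slow growth, and suppressors are detected by OD600. The parent strain without NS1 is used as positive control.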
# Shiga inhibitor: A qHTS for Small Molecule Inhibitors of Shiga Toxin. Vero cells, Shiga toxin protein synthesis inhibition reporter. inhibition, % at 38.7 µM. actives 9.2% (n = 290,000). AID 2315, 2010; in the data active = inhibition mostly above about 28%, no sharp cut-off; inactive = mostly below about 43%; note: 0% is about no effect
# * hit, by the source's call; ? = inconclusive; · = no result shown; + = active, no number. Sampled rows, rich in hits. Any-hit rate of the full collection: about 21%. Unless noted, calls come from the whole dose curve.
SMILES,Cycloheximide cs,SARS PLP yeast,Pf growth 96h,Pf growth 48h,NS1 inh,Shiga inhibitor
CCC1Nc2ncnc(N3CCOCC3)c2N(Cc2ccccc2)C1=O (stereo not drawn),·,-0.8%,28.9%,?,·,·
COc1ccc(NC(=O)C(=O)NCC(c2ccco2)N2CCc3ccccc3C2)cc1OC (stereo not drawn),·,2.8%,?,11.7µM*,·,·
CN1C(=O)/C(=C\c2cc(N=Nc3ccccc3)ccc2O)SC1=S,1.4,-1.1%,?,?,-3.1%,-6.1
CC1CC(C)CN(C(=O)C2CCCN(c3ncnc4c3nc3n4CCCCC3)C2)C1 (stereo not drawn),-3.8,-1.4%,0.8%,?,-25.3%,-7.5
CC(NC(=O)CNC(=O)c1cccc(Cl)c1)c1ccccc1 (stereo not drawn),10.5,-0.7%,?,16.6%,3.4%,17.5
Cc1cc(C(=O)N/N=C/c2ccc3c(c2)OCO3)c(C)o1,42.3*,-3.5%,43.4%,80.8%,-8.4%,54.8*
COc1ccc(CNC(=O)CSc2n[nH]c(C)c2[N+](=O)[O-])cc1,-0.8,5.3%,-12.7%,0.6%,11.3%,-3.6
Cc1c(N=C2N=C(NC(=O)c3cccs3)c3ccccc32)c(=O)n(-c2ccccc2)n1C,22.8,0.6%,14.7%,-22.5%,·,23.7
CCOC(=O)[C@H]1[C@H]2COc3ccc(OC)cc3[C@@H]2N2C(=O)CN(Cc3ccc(C)cc3)C(=O)[C@@]12C,·,2.5%,3.7µM*,10.4µM*,·,·
CCOc1ccccc1NC(=O)CN1C(=O)C(=O)N(Cc2ccco2)C1=O,-1.5,1.3%,-0.3%,11.7µM*,·,-5.7
CC(=O)N1CCN(S(=O)(=O)c2cccc(C(=O)OCc3ccc(C(C)(C)C)cc3)c2)CC1,·,-0.8%,9.28µM*,11.7µM*,·,·
Cc1nn(-c2ccc(C(=O)N3CCN(S(=O)(=O)c4ccccc4C(F)(F)F)CC3)cc2)c(C)c1Cl,·,2.7%,?,13.1µM*,·,·
CCNc1nc(ON=C(C)C)nc(N(C)C)n1,-3.1,-6.8%,?,8.28µM*,-2.1%,-7.1
Cc1cccc(NC(=O)COc2ccccc2)c1,33.4*,-2.3%,6.5%,44.7%,-60.3%,128.9*
O=C(CNC(=O)c1ccc(Cl)cc1Cl)OCc1ccccc1,·,-2.8%,14.8%,-17.6%,·,·
N[C@@H](Cc1cccnn1)C(=O)O,·,·,·,·,5.2%,·
COc1ccc2c(c1)O[C@@H](c1ccc3c(c1)OCO3)[C@H](OC(=O)Nc1cc(OC)c(OC)c(OC)c1)C2=O,14.5*,3.7%,?,13.1µM*,?,36.5*
CCSc1nnc(NC(=O)C2(C)Cc3ccccc3C(=O)O2)s1 (stereo not drawn),-0.8,-5.2%,-3.9%,13.1µM*,-31.0%,1.7
Nc1ccc2oc(-c3cccs3)nc2c1,45.8*,-5.4%,·,123.1%,-10.5%,86.2*
COc1ccc(CCNc2cc(N3CCN(C(=O)c4ccccc4F)CC3)ccc2[N+](=O)[O-])cc1OC,0.9,-5.8%,14.8%,?,6.3%,-9.5
O=C(COC(=O)c1ncc(Cl)c(Cl)c1Cl)NC1CCCCCC1,·,3.4%,23.1%,35.5%,·,·
CCCN1CCN(C(=O)c2cc(COc3ccc(F)cc3F)on2)CC1,10.7,1.3%,0.0%,30.8%,-11.3%,29.4
O=C(O)/C(=C\c1cccs1)c1ccccc1,-1.6,0.0%,?,18.8%,2.1%,-13.0
O=C(COC(=O)CCc1ccccc1)Nc1cc(S(=O)(=O)N2CCOCC2)ccc1N1CCCC1,7.9,-3.8%,0.0%,?,-8.1%,4.4
COc1cccc(CNC(=O)C(C)n2ccc3cc(S(=O)(=O)N4CCCCCC4)ccc32)c1 (stereo not drawn),3.7,2.3%,?,7.38µM*,7.6%,-11.6
SMILES,Cycloheximide cs,SARS PLP yeast,Pf growth 96h,Pf growth 48h,NS1 inh,Shiga inhibitor
CN1CCSc2ccc(C(=O)NCc3ccccc3)cc21,10.0*,-1.0%,-15.2%,?,4.0%,24.6*
CN(c1ccc(C(=O)NCCSCc2ccco2)cc1)S(C)(=O)=O,29.9*,9.3%,·,56.6%,9.1%,41.5*
CN(C)Cc1ccc(O)c(CN(C)C)n1,·,·,·,·,-4.1%,·
Cc1ccc(C2c3c(oc4ccccc4c3=O)C(=O)N2c2nncs2)cc1 (stereo not drawn),-2.4,1.5%,4.4%,3.4%,0.4%,10.7
NC(N)=N/N=C/c1cc([N+](=O)[O-])ccc1O,11.8*,?,41.9%,?,-10.8%,10.8
COc1ccccc1Cc1nc(-c2ccc(Br)o2)no1,33.9*,-10.2%,-4.5%,·,-71.6%,77.8
O=C(O)c1ccc(S(=O)(=O)N(Cc2ccc(F)cc2)C2CCCCC2)cc1,-2.0,-1.0%,11.7µM*,-11.6%,-8.4%,-4.9
COc1ccc(COC(=O)c2ccc(C)c(S(=O)(=O)N3CCOCC3)c2)cc1F,·,1.6%,10.4µM*,?,·,·
COc1ccc(OCCOC(=O)c2cccs2)cc1,32.5*,-3.2%,46.9%,60.7%,-13.7%,77.3*
Cc1ccc2c(c1)C(=O)C(=O)N2CCCOc1ccccc1,13.5*,-3.0%,-0.2%,-14.2%,-8.4%,26.0
Clc1ccc(-c2cc(CN3CCCCC3)no2)cc1Cl,34.0*,-0.2%,23.0%,23.8%,1.8%,62.0*
Cc1c(C)c2ccc(OC(C)C(=O)N3CC[C@@]4(O)CCCC[C@H]4C3)cc2oc1=O (stereo partly drawn),2.2,-1.5%,9.28µM*,12.3%,12.1%,0.4
CCOC(=O)c1ccccc1NC(=O)C1CC(=O)N(C(C)(C)C)C1 (stereo not drawn),-0.9,-3.6%,24.1%,4.4%,-1.7%,·
O=C1NC(=Nc2ccccc2Cl)SC1(CO)CO,-2.3,16.8%,13.1µM*,-2.6%,-14.6%,-8.1
CCN(C(=O)c1ccco1)c1nnc(-c2ccc(OC)cc2)s1,29.6*,-0.8%,25.9%,261.1%,-3.7%,+
C=C1CCN([C@@H](C)C(=O)NCCCCCC)S(=O)(=O)c2ccccc21,-4.8,1.3%,-37.3%,-10.0%,3.6%,-7.8
COc1ccc(S(=O)(=O)Nc2cc3c(C(C)=O)c(C)oc3c3ccccc23)cc1,-0.9,10.8%,?,·,15.0%,-12.3
NC(=O)C1(N2CCCCC2)CCN(C(=O)CSc2nc3ccccc3s2)CC1,0.9,-0.7%,143.2%,?,4.0%,-4.7
Cc1ccc(O)c(C2=NOC(O)(C(F)(F)F)C2)c1 (stereo not drawn),-1.9,-14.6%,35.5%,-0.8%,-3.7%,-5.6
C/C(=N\NC(=O)c1nnn(-c2nonc2N)c1CN1CCCCC1)c1ccccc1O,-4.9,1.5%,16.2%,?,15.2%,20.0
COc1ccccc1C(c1nnnn1CCc1ccccc1)N1CCCCCC1 (stereo not drawn),-0.6,4.5%,·,?,-3.1%,-22.7
O=C(N/N=C/c1ccc(OCc2ccccc2)cc1)c1cc[n+](Cc2ccccc2)cc1,20.4*,8.8%,?,-2.7%,-30.3%,36.9*
